Experimental findings from the supplement of paper PMC10077471 are described below.

Whole data set: some 1,900 compounds, median “excess over highest single agent (ExcessHSA) synergy score, 6x6 matrix” near -83, cut for the lowest 2% near -370. What follows is part of a selection rich in the lowest values, with near analogues and random picks from the rest.

The test relates to NCI-H446. Description: excess over highest single agent (ExcessHSA) synergy score, 6x6 matrix; higher = less synergy (more negative = stronger synergy). To be noted: 72 h; CellTiter-Glo viability. (In general: Cellular ATP, detected with luciferase, serves as a proxy for viable cell number.)
As for `FC(F)(F)c1ccc(Nc2nc3ccc(Oc4ccnc(-c5ncc(C(F)(F)F)[nH]5)c4)cc3[nH]2)cc1` + Cc1sc2c(c1C)C(c1ccc(Cl)cc1)=N[C@@H](CC(=O)OC(C)(C)C)c1nnc(C)n1-2 [NCGC00250412-19], the “excess over highest single agent” value was -7.92.
For `CC1(C)CC(=O)c2c(C(F)(F)F)nn(-c3ccc(C(N)=O)c(N[C@H]4CC[C@H](OC(=O)CN)CC4)c3)c2C1` + Cc1sc2c(c1C)C(c1ccc(Cl)cc1)=N[C@@H](CC(=O)OC(C)(C)C)c1nnc(C)n1-2 [NCGC00250412-19], the “excess over highest single agent” value was -482.
On to `CC1(C)CC(=O)c2c(C(F)(F)F)nn(-c3ccc(C(N)=O)c(N[C@H]4CC[C@H](O)CC4)c3)c2C1` + Cc1sc2c(c1C)C(c1ccc(Cl)cc1)=N[C@@H](CC(=O)OC(C)(C)C)c1nnc(C)n1-2 [NCGC00250412-19], for which the “excess over highest single agent” value is -379.
For `COc1cccc2c1CCCC2CCCN1CCN(C2CCCCC2)CC1` (centres undefined) + Cc1sc2c(c1C)C(c1ccc(Cl)cc1)=N[C@@H](CC(=O)OC(C)(C)C)c1nnc(C)n1-2 [NCGC00250412-19] the value was -180; for `Cc1nnc(C(C)C)n1[C@H]1C[C@H]2CC[C@@H](C1)N2CC[C@H](NC(=O)C1CCC(F)(F)CC1)c1ccccc1` + Cc1sc2c(c1C)C(c1ccc(Cl)cc1)=N[C@@H](CC(=O)OC(C)(C)C)c1nnc(C)n1-2 [NCGC00250412-19], -88.4; for `O=C(CC12CC3CC(CC(C3)C1)C2)Nc1cccc2nc(NCCNCCO)ccc12` + Cc1sc2c(c1C)C(c1ccc(Cl)cc1)=N[C@@H](CC(=O)OC(C)(C)C)c1nnc(C)n1-2 [NCGC00250412-19], -112.
For the compound `COc1ccccc1[C@H](c1cccc2ccccc12)[C@@](C)(C#N)C(=O)N1CCC(c2cccc(C(F)(F)F)c2)CC1` + Cc1sc2c(c1C)C(c1ccc(Cl)cc1)=N[C@@H](CC(=O)OC(C)(C)C)c1nnc(C)n1-2 [NCGC00250412-19], the “excess over highest single agent” value was -352.
Regarding `Oc1ccc2ccccc2c1SSc1c(O)ccc2ccccc12` + Cc1sc2c(c1C)C(c1ccc(Cl)cc1)=N[C@@H](CC(=O)OC(C)(C)C)c1nnc(C)n1-2 [NCGC00250412-19], the “excess over highest single agent” value is 56.9.
On to `NS(=O)(=O)OC[C@@H]1C[C@@H](n2ccc3c(N[C@H]4CCc5ccccc54)ncnc32)C[C@@H]1O` + Cc1sc2c(c1C)C(c1ccc(Cl)cc1)=N[C@@H](CC(=O)OC(C)(C)C)c1nnc(C)n1-2 [NCGC00250412-19], for which the “excess over highest single agent” value was -544.
In the case of `O=C1NC(=O)C(c2cnc3ccccn23)=C1c1cn2c3c(cccc13)CN(C(=O)N1CCOCC1)CC2` + Cc1sc2c(c1C)C(c1ccc(Cl)cc1)=N[C@@H](CC(=O)OC(C)(C)C)c1nnc(C)n1-2 [NCGC00250412-19] it was -24.9.
In the case of `NC1(Cc2ccc(Cl)cc2)CCN(c2ncnc3[nH]ccc23)CC1` + Cc1sc2c(c1C)C(c1ccc(Cl)cc1)=N[C@@H](CC(=O)OC(C)(C)C)c1nnc(C)n1-2 [NCGC00250412-19], the “excess over highest single agent” value is -66.
For `COc1cc(CCc2cc(NC(=O)c3ccc(N4CC(C)NC(C)C4)cc3)n[nH]2)cc(OC)c1` (centres undefined) + Cc1sc2c(c1C)C(c1ccc(Cl)cc1)=N[C@@H](CC(=O)OC(C)(C)C)c1nnc(C)n1-2 [NCGC00250412-19] the value was -88.8; for `CC(C)C[C@H](NC(=O)[C@@H](O)[C@H](N)Cc1ccccc1)C(=O)O` + Cc1sc2c(c1C)C(c1ccc(Cl)cc1)=N[C@@H](CC(=O)OC(C)(C)C)c1nnc(C)n1-2 [NCGC00250412-19], -74.5; for `COC[C@H](NC(=O)c1cnc(C)s1)C(=O)N[C@@H](COC)C(=O)N[C@@H](Cc1ccccc1)C(=O)[C@@]1(C)CO1` + Cc1sc2c(c1C)C(c1ccc(Cl)cc1)=N[C@@H](CC(=O)OC(C)(C)C)c1nnc(C)n1-2 [NCGC00250412-19], -227.
In the case of `CC(C)C[C@H](NC(=O)[C@H](CCc1ccccc1)NC(=O)CN1CCOCC1)C(=O)N[C@@H](Cc1ccccc1)C(=O)N[C@@H](CC(C)C)C(=O)[C@@]1(C)CO1` + Cc1sc2c(c1C)C(c1ccc(Cl)cc1)=N[C@@H](CC(=O)OC(C)(C)C)c1nnc(C)n1-2 [NCGC00250412-19], the “excess over highest single agent” value was -521.
In the case of `CN(C)CCN(C)C(=O)c1ccc(NC(=O)Nc2ccc(-c3nc(N4CCOCC4)c4ccn(CC(F)(F)F)c4n3)cc2)cc1` + Cc1sc2c(c1C)C(c1ccc(Cl)cc1)=N[C@@H](CC(=O)OC(C)(C)C)c1nnc(C)n1-2 [NCGC00250412-19], the “excess over highest single agent” value was -272.
Turning to `CC(C)=CC[C@@H](O)C1=CC(=O)c2c(O)ccc(O)c2C1=O` + Cc1sc2c(c1C)C(c1ccc(Cl)cc1)=N[C@@H](CC(=O)OC(C)(C)C)c1nnc(C)n1-2 [NCGC00250412-19], the “excess over highest single agent” value was -344.
As to `Clc1ccc(-c2nc3sccn3c2C=NOCc2ccc(Cl)c(Cl)c2)cc1` + Cc1sc2c(c1C)C(c1ccc(Cl)cc1)=N[C@@H](CC(=O)OC(C)(C)C)c1nnc(C)n1-2 [NCGC00250412-19], the “excess over highest single agent” value was -98.8.
Consider `CCOc1cc(/C=C2/C(=O)N(c3ccccc3)N=C2C)cc(Cl)c1OCC(=O)OC` + Cc1sc2c(c1C)C(c1ccc(Cl)cc1)=N[C@@H](CC(=O)OC(C)(C)C)c1nnc(C)n1-2 [NCGC00250412-19], for which the “excess over highest single agent” value worked out at 76.6.
Take `Cc1nc(N)ncc1-c1nc(N2CCOCC2)c2sc(C(C)(C)O)cc2n1` + Cc1sc2c(c1C)C(c1ccc(Cl)cc1)=N[C@@H](CC(=O)OC(C)(C)C)c1nnc(C)n1-2 [NCGC00250412-19]: the “excess over highest single agent” value was -337.
In the case of `COc1ccc(Nc2cc(-c3cnc(N)nc3)nc(N3CCOCC3)n2)cn1` + Cc1sc2c(c1C)C(c1ccc(Cl)cc1)=N[C@@H](CC(=O)OC(C)(C)C)c1nnc(C)n1-2 [NCGC00250412-19] it was 3.49; in that of `CS(=O)(=O)N1CCc2c(-c3cnc(N)nc3)nc(N3CCOCC3)nc21` + Cc1sc2c(c1C)C(c1ccc(Cl)cc1)=N[C@@H](CC(=O)OC(C)(C)C)c1nnc(C)n1-2 [NCGC00250412-19], -391; in that of `N=C1S/C(=C\c2ccc(-c3ccc4c(c3)C(=O)NC4=O)o2)C(=O)N1c1ccc(Br)cc1` + Cc1sc2c(c1C)C(c1ccc(Cl)cc1)=N[C@@H](CC(=O)OC(C)(C)C)c1nnc(C)n1-2 [NCGC00250412-19], 122.
For `Cc1c(CCOc2ccc(C(=O)O)cc2)c2cc(Cl)ccc2n1C(c1ccccc1)c1ccccc1` + Cc1sc2c(c1C)C(c1ccc(Cl)cc1)=N[C@@H](CC(=O)OC(C)(C)C)c1nnc(C)n1-2 [NCGC00250412-19] the value was -12; for `COc1cccc2c1C(=O)c1c(O)c3c(c(O)c1C2=O)C[C@@](O)(C(=O)CO)C[C@@H]3O[C@H]1C[C@H](N)[C@H](O)[C@H](C)O1` + Cc1sc2c(c1C)C(c1ccc(Cl)cc1)=N[C@@H](CC(=O)OC(C)(C)C)c1nnc(C)n1-2 [NCGC00250412-19], -176; for `COc1cccc2c1C(=O)c1c(O)c3c(c(O)c1C2=O)C[C@@](O)(C(=O)CO)C[C@@H]3O[C@H]1C[C@H](N)[C@@H](O)[C@H](C)O1` + Cc1sc2c(c1C)C(c1ccc(Cl)cc1)=N[C@@H](CC(=O)OC(C)(C)C)c1nnc(C)n1-2 [NCGC00250412-19], -433.
On to `COc1cccc2c1C(=O)c1c(O)c3c(c(O)c1C2=O)C[C@@](O)(C(C)=O)C[C@@H]3O[C@H]1C[C@H](N)[C@H](O)[C@H](C)O1` + Cc1sc2c(c1C)C(c1ccc(Cl)cc1)=N[C@@H](CC(=O)OC(C)(C)C)c1nnc(C)n1-2 [NCGC00250412-19], for which the “excess over highest single agent” value is -304.
Turning to `C[N+](C)([O-])CCNc1ccc(NCC[N+](C)(C)[O-])c2c1C(=O)c1c(O)ccc(O)c1C2=O` + Cc1sc2c(c1C)C(c1ccc(Cl)cc1)=N[C@@H](CC(=O)OC(C)(C)C)c1nnc(C)n1-2 [NCGC00250412-19], the “excess over highest single agent” value was -286.
In the case of `CN(C)c1ccc(C(=O)NCCCCCCC(=O)NO)cc1` + Cc1sc2c(c1C)C(c1ccc(Cl)cc1)=N[C@@H](CC(=O)OC(C)(C)C)c1nnc(C)n1-2 [NCGC00250412-19], the “excess over highest single agent” value is -250.
For `Nc1ccc(C(=O)c2cc3c(ccc4ccccc43)[nH]2)cc1` + Cc1sc2c(c1C)C(c1ccc(Cl)cc1)=N[C@@H](CC(=O)OC(C)(C)C)c1nnc(C)n1-2 [NCGC00250412-19], the “excess over highest single agent” value is -275.
For `CO[C@H]1C(=O)[C@]2(C)[C@@H](OC)C[C@H]3OC[C@@]3(OC(C)=O)[C@H]2[C@H](OC(=O)c2ccccc2)[C@]2(O)C[C@H](OC(=O)[C@H](O)[C@@H](NC(=O)OC(C)(C)C)c3ccccc3)C(C)=C1C2(C)C` + Cc1sc2c(c1C)C(c1ccc(Cl)cc1)=N[C@@H](CC(=O)OC(C)(C)C)c1nnc(C)n1-2 [NCGC00250412-19], the “excess over highest single agent” value is -412.
Regarding `CC(=O)O[C@H]1C(=O)[C@@]2(C)[C@H]([C@H](OC(=O)c3ccccc3)[C@]3(O)C[C@H](OC(=O)[C@H](O)[C@@H](NC(=O)c4ccccc4)c4ccccc4)C(C)=C1C3(C)C)[C@]1(OC(C)=O)CO[C@@H]1C[C@@H]2O` + Cc1sc2c(c1C)C(c1ccc(Cl)cc1)=N[C@@H](CC(=O)OC(C)(C)C)c1nnc(C)n1-2 [NCGC00250412-19], the “excess over highest single agent” value was -144.
For `CC(=O)O[C@@]12CO[C@@H]1C[C@H](O)[C@@]1(C)C(=O)[C@H](O)C3=C(C)[C@@H](OC(=O)[C@H](O)[C@@H](NC(=O)OC(C)(C)C)c4ccccc4)C[C@@](O)([C@@H](OC(=O)c4ccccc4)[C@H]21)C3(C)C` + Cc1sc2c(c1C)C(c1ccc(Cl)cc1)=N[C@@H](CC(=O)OC(C)(C)C)c1nnc(C)n1-2 [NCGC00250412-19], the “excess over highest single agent” value was -135.
With `CC(C)c1ccccc1Cc1cc(C(=O)Nc2ccc(S(=O)(=O)c3ccccc3C(C)(C)C)cc2)c(O)c(O)c1O` + Cc1sc2c(c1C)C(c1ccc(Cl)cc1)=N[C@@H](CC(=O)OC(C)(C)C)c1nnc(C)n1-2 [NCGC00250412-19], the “excess over highest single agent” value is -282.
